# Many of the other results were omitted from the sample, so hits are more common in it than they were.
# Pf apPOL block: Pf-apPOL inhibitors, biochemical, fluorescence; inhibition, % at 10 µM; hit rate 0.25% among 210,000; Plasmodium falciparum apicoplast DNA polymerase (apPOL); Recombinant Pf-apPOL, molecular beacon fluorescence, 1.5 h
# mHTT-CaM PPI inh: mutant huntingtin-calmodulin interaction inhibitors – biochemical, AlphaScreen, primary screen; P42858; hit rate 3.6% among 190,000; inhibition, % at 15 µM; AlphaScreen His-mHTT/GST-CaM binding, luminescence;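 also: 0% = both proteins with DMSO and 100% = one protein alone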
# * hit, by the source's call; . = no result shown; + = active, no number. Rule as the data show it: active = inhibition above about 50%; inactive = the rest.
SMILES,Pf apPOL block,mHTT-CaM PPI inh
c1ccc2ncc(-c3ccc4ccccc4n3)cc2c1,0,-12
COc1cccc(NC(=O)C(=O)NC2CCCCC2)c1,21,-3
NNC(=O)c1nccnc1N,1,.
Cc1cccc(S(=O)(=O)N2CCCC(C)(C(=O)NCc3ccccc3)C2)c1 (stereo not drawn),-4,-1
COc1ccc(OC)c(NC(=O)Cn2nc3c(cc2=O)CC(C)CC3)c1 (stereo not drawn),0,12
Cc1ccnc2c([N+](=O)[O-])cccc12,-2,-4
CCn1ccc2oc(C)c(C(=O)N3CCN(c4cccc(Cl)c4)CC3)c2c1=O,3,94*
Cc1nc2c(C(=O)NCCc3ccccc3)cnn2c(C)c1Cc1cccc(Cl)c1,-8,78*
Cc1c(Cl)cccc1N1C(=O)NC2CC1(C)Oc1ccc(Br)cc12 (stereo not drawn),-4,39
COc1ccc(-c2csc(Nc3ccc(Cl)cc3)n2)cc1F,5,95*
CCn1nccc1C(=O)N1CCCC1c1ccc(F)cc1 (stereo not drawn),0,-6
COC(=O)CN1C(=O)C(=Cc2ccc(O)c(OC)c2)SC1=S,-18,58*
Cc1cc(C)n2nc(SCC(=O)Nc3ccc(C)c(C)c3)nc2n1,-8,41
Cc1ccc(C(=O)Nc2cccc(-c3nc4ncccc4o3)c2)c(Cl)c1,-2,53*
COc1ccc(CN2CCc3nc(N4CCC(C)CC4)ncc3C2)cc1,-2,4
C=CCNC(=O)c1cc2c(=O)n3cccc(C)c3nc2n(CCCOC)c1=N,-2,1
COc1ccccc1CCC(=O)N1CCCn2nc(-c3ccc(C)cc3)cc2C1,-4,35
COc1ccc(C)cc1NC(=O)CCCc1ccccc1,-6,-26
CC1(C)Cc2cccc(OCC(=O)NCC(O)c3cccs3)c2O1 (stereo not drawn),10,-3
Cc1ccc(C2=NN(C(=O)CN3CCOCC3)C(c3ccccc3)C2)cc1C (stereo not drawn),-2,52*
Cc1cc(-c2nnc(NC(=O)c3ccc4c(c3)OCCO4)o2)c(C)o1,-6,2
Oc1c(C(Nc2ccccn2)c2ccc(Cl)cc2)ccc2cccnc12 (stereo not drawn),4,100*
OC(COCC12CC3CC(CC(C3)C1)C2)CN1CCN(Cc2ccccc2)CC1 (stereo not drawn),2,25
CCC1=NN(C(=O)c2ccc(Br)cc2)C(O)(c2ccccc2)C1 (stereo not drawn),5,36
CC(=O)N1CCC2(CC1)N=C(c1cc(Cl)ccc1O)CC(c1ccccc1O)N2 (stereo not drawn),2,16
SMILES,Pf apPOL block,mHTT-CaM PPI inh
Brc1ccc(CNc2cc3c(cc2Br)OCCO3)cc1,-13,79*
COc1ccc(CC(=O)N2CCCCC2CCN2CCOCC2)cc1 (stereo not drawn),-3,2
CC(C)S(=O)(=O)Nc1ccc2c(c1)CN(C(=O)c1ccco1)CC2,-5,-4
O=C1Nc2ccccc2C12Oc1ccccc1C1CC(c3ccccc3)=NN12 (stereo not drawn),-6,100*
Cc1cc(NC(=O)NC(=O)c2c(Cl)cccc2Cl)no1,-1,.
Cc1cccc(C(=O)NCCS(=O)(=O)N2CCN(c3cccc(Cl)c3)CC2)c1,-8,10
Cc1ccc2[nH]c3c(c2c1)CCCC3NCc1ccc(Cl)cc1 (stereo not drawn),-4,73*
COCCc1noc(COC2CCN(C(=O)c3ccccn3)CC2)n1,-5,-4
Cc1cc(C)n2nc(SCc3ccc(F)cc3Cl)nc2n1,-9,52*
COc1ccccc1C(=O)O/N=C1\C=CC(=O)C=C1C,-1,+
Cc1nc(SCc2nc(-c3cccc(C(F)(F)F)c3)no2)[nH]c(=O)c1C,-7,3
O=C(Nc1ccccc1C(F)(F)F)N1CCC2(CC1)Nc1cc(F)ccc1-n1cccc12,5,37
CCc1nnc(C2CCN(C(=O)c3cc(C)on3)CC2)s1,3,-10
Cc1cccc(C)c1N=C(NO)c1nonc1N,-1,2
C(=NN=Cc1cccnc1)c1cccnc1,1,.
O=S(=O)(Nc1ccc(F)cc1)c1cccn2cnnc12,62*,45
O=C(Nc1ccc(Cl)c(-c2nc3ncccc3o2)c1)c1ccc(Br)o1,0,33
CC(CCC(=O)O)C1CCC2C3CC(O)C4CC(O)CCC4(C)C3CCC12C (stereo not drawn),-9,19
N#C/C(=C\c1ccc2c(c1)OCO2)c1[nH]nc(N)c1C#N,-3,20
Cc1ccccc1CSC1=NCCN1C(=O)c1ccc(OC(C)C)cc1,-2,-12

# Screens as filed in PubChem.
